# From PubChem BioAssay (NCATS)
# Where “and” joins values, the source holds several entries; their conditions need not be identical. Equal values may be shown once. Records with an inconclusive call do not appear. A call without a number means that no potency is given here. Calls of active or inactive are those of the source. Unless noted, the call rests on the fitted dose curve; in most records, active means well fitted curve in the direction sought with a large enough effect; inconclusive means small, poorly fitted or top-dose-only effect, or another doubt; inactive means no such curve, though single readings can be large; an effect the other way counts as inactive or inconclusive. Non-standard residues stand in square brackets, D forms with d. Residues, ends and D or L forms follow the SMILES beside them. *: point of attachment. Nva = CCC[C@H](N)C(=O)O; Cbz = O=C(OCc1ccccc1)*
# Assays:
# [1] = target: Calcium and integrin-binding protein 1 (Homo sapiens) (UniProt Q99828); assay: Primary qHTS for Identification of Calcium Integrin Binding Protein 1 (CIB1) Competitor (AID 1508620); conditions: CIB1-GST / FITC-alphaIIb peptide fluorescence polarization; series mostly up to 57.7 µM;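 further: GST tagged CIB1 binding a fluorescein labelled alphaIIb integrin peptide tracer; top concentration of the series differs between compounds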
# Summary of the method: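 Fluorescence polarization competition: GST-tagged CIB1 (1 uM final) preincubated with compound 15 min at room temperature, then FITC-labelled alphaIIb peptide (100 nM final) added. After 15 min at room temperature, polarization read at Ex 480/Em 540.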
# [2] = Primary qHTS for small molecule stabilizers of the endoplasmic reticulum resident proteome: Secreted ER Calcium Modulated Protein (SERCaMP) assay (AID 1508630); conditions: SH-SY5Y GLuc-SERCaMP (Gaussia luciferase released on ER calcium loss) secretion, thapsigargin, luminescence; series mostly up to 38.4 µM
# Summary of the method: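 GLuc-SERCaMP-expressing SH-SY5Y cells, pretreated 16 h with compound, are challenged with thapsigargin to empty ER calcium stores; after 4 h, coelenterazine is added directly to the medium and luminescence is imaged.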
# [3] = Primary qHTS for inhibitors of nuclear receptor binding SET domain protein 2 (NSD2) in an isogenic RCH-ACV NSD2 p.E1099K mutant (9B) (AID 1645876); conditions: RCH-ACV NSD2 E1099K (9B) viability, CellTiter-Glo, 72 h; series mostly up to 44.9 µM; further: nearly all actives have a fitted effect of over 70% in size; further: potency means the concentration at half of the fitted maximal effect
# [4] = Primary qHTS for inhibitors of nuclear receptor binding SET domain protein 2 (NSD2) in an RCH-ACV wild type WT cells (2C) (AID 1645877); conditions: RCH-ACV (leukaemia line) NSD2 WT (2C) viability, CellTiter-Glo, 72 h; series mostly up to 44.9 µM; further: nearly all actives have a fitted effect of over 70% in size; further: potency means the concentration at half of the fitted maximal effect
# [5] = target: Cytochrome P450 2D6 (Homo sapiens) (UniProt P10635); assay: Cytochrome P450 family 2 subfamily D member 6 (CYP2D6) small molecule antagonists: luciferase biochemical (cell-free) qHTS assay (AID 1645840; active means well fitted curve in the direction sought with a large enough effect in the repeat runs; an effect the other way counts as inactive or inconclusive; further: nearly all actives have a fitted effect of over 55% in size; further: potency means the concentration at half of the fitted maximal effect); conditions: P450-Glo CYP2D6 enzyme, luciferin luminescence, 1 h; series mostly up to 57.4 µM
# Summary of the method: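 P450-Glo luminescent screen: recombinant CYP2D6 enzyme–proluciferin substrate mix preincubated with compound 10 min at room temperature, then NADPH regeneration added for 1 h at room temperature. Detection reagent added for 20 min; luciferin light read as relative luminescence units.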
# [6] = target: Cytochrome P450 2C9 (Homo sapiens) (UniProt P11712); assay: Cytochrome P450 family 2 subfamily C member 9 (CYP2C9) small molecule antagonists: luciferase biochemical (cell-free) qHTS assay (AID 1645842; active means well fitted curve in the direction sought with a large enough effect in the repeat runs; an effect the other way counts as inactive or inconclusive; further: nearly all actives have a fitted effect of over 55% in size; further: potency means the concentration at half of the fitted maximal effect); conditions: P450-Glo CYP2C9 enzyme assay, luciferin luminescence; series mostly up to 57.4 µM
# Summary of the method: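 Luminescence, after 20 min with luciferin detection reagent, reflected CYP2C9 turnover during a 1 h NADPH-driven reaction at 37C. Enzyme-substrate mix contained 0.4% bovine serum albumin and was preincubated with compound 10 min at room temperature.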
# Sequence of Calcium and integrin-binding protein 1 (Homo sapiens) (Q99828 whole entry, looked up): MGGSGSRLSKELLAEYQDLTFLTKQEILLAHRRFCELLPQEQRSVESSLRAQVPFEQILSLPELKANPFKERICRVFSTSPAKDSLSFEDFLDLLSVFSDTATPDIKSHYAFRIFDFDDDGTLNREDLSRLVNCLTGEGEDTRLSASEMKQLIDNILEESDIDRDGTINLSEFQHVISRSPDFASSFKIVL
# Sequence of Cytochrome P450 2C9 (Homo sapiens) (P11712 whole entry, looked up): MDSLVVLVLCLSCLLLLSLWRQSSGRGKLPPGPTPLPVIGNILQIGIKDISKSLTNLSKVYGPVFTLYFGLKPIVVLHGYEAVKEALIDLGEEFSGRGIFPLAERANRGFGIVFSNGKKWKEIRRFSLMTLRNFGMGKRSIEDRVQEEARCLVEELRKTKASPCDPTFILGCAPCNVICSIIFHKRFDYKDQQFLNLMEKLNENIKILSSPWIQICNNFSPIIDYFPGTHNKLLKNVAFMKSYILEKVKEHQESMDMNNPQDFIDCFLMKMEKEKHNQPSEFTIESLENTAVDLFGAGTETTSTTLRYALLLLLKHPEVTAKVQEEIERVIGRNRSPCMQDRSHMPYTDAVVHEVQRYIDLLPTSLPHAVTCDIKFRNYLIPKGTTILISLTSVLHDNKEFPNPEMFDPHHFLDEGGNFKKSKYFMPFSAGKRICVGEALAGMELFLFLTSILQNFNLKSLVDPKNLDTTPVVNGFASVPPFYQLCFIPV
# Sequence of Cytochrome P450 2D6 (Homo sapiens) (P10635 whole entry, looked up): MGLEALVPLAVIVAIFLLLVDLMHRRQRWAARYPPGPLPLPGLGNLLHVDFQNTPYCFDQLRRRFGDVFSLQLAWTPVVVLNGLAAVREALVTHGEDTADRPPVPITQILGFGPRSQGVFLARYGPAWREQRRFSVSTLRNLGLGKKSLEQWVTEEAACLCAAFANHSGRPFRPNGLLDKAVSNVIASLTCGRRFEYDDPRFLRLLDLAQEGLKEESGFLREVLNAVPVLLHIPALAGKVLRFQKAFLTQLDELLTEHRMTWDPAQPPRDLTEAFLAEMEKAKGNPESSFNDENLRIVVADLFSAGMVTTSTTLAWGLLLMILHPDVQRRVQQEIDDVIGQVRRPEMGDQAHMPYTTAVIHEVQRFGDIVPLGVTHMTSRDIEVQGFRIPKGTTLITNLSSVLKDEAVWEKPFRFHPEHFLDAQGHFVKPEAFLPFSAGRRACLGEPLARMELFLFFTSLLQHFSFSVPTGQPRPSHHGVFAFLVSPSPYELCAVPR
Compound,Potency [1],outcome [2],Potency [3],Potency [4],Potency [5],Potency [6]
CN1C(C(=O)Nc2ccccn2)=C(O)c2sc(Cl)cc2S1(=O)=O,inactive,inactive,inactive,inactive,,
COc1ccc(Nc2cc(-c3cnc(N)nc3)nc(N3CCOCC3)n2)cn1,inactive,inactive,0.525 µM (active),590 nM (active),inactive,8.49 µM (active)
CN(C)CC(=O)N1CCC(c2ccc(NC(=O)c3ncc(C#N)[nH]3)c(C3=CCCCC3)c2)CC1,inactive,inactive,5.8 µM (active) and 11.8 µM (active),10.3 µM (active) and 9.34 µM (active),inactive,inactive
COc1cc(CCc2cc(NC(=O)c3ccc(N4C[C@@H](C)N[C@@H](C)C4)cc3)n[nH]2)cc(OC)c1,inactive,inactive,9.34 µM (active),5900 nM (active),,
Cc1noc(-c2ccc(CSCCC(=O)O)cc2)c1NC(=O)OC(C)c1ccccc1Cl (stereo not drawn),inactive,inactive,inactive,,inactive,12 µM (active)
O=C(NC1CC1)c1cccc(-c2ccc3c(NC(=O)C4CC4)n[nH]c3c2)c1,inactive,inactive,8.33 µM (active),5250 nM (active),,
N#CNC(=NCCCCCCOc1ccc(Cl)cc1)Nc1ccncc1,inactive,inactive,0.0047 µM (active),9.3 nM (active),,
CCC(C(=O)O)C1CCC(C)C(C(C)C(O)C(C)C(=O)C(CC)C2OC3(C=CC(O)[C@@]4(CC[C@](C)(C5CC[C@@](O)(CC)C(C)O5)O4)O3)C(C)CC2C)O1 (stereo partly drawn),inactive,inactive,0.468 µM (active),417 nM (active),,
NC(=O)N1CCC(CC(=O)N2CCC([C@H]3c4ncc(Br)cc4CCc4cc(Cl)cc(Br)c43)CC2)CC1,inactive,inactive,14.8 µM (active),,,
Cc1cnc(NC(=O)Nc2cc(Br)c(C)cc2OC[C@@H]2CNCCO2)cn1,inactive,inactive,1.05 µM (active),934 nM (active),,
NC(=NCCCCCCN=C(N)N=C(N)Nc1ccc(Cl)cc1)N=C(N)Nc1ccc(Cl)cc1,inactive,inactive,4.17 µM (active),5250 nM (active),,
CCC[C@H]1C[C@H](C(=O)N[C@@H]([C@@H]2O[C@@H](SC)[C@@H](O)[C@@H](O)[C@@H]2O)[C@H](C)Cl)N(C)C1,inactive,inactive,inactive,inactive,,
COc1cc([C@@H]2c3cc4c(cc3[C@H](O)[C@H]3COC(=O)[C@@H]23)OCO4)cc(OC)c1OC,inactive,inactive,0.662 µM (active),417 nM (active),,
O=C(CCCCCCC(=O)Nc1cccnc1)NO,inactive,inactive,4.17 µM (active),3320 nM (active),,
CCCCCCCCCCCCCCCC(=O)OC[C@@H](NC(=O)C(Cl)Cl)[C@H](O)c1ccc([N+](=O)[O-])cc1,inactive,inactive,,,inactive,3.01 µM (active)
CCc1c(O)cc(O)c(C(=O)c2ccc(OCCN3CCOCC3)c(OC)c2)c1CC(=O)N(CCOC)CCOC,inactive,inactive,0.372 µM (active),148 nM (active),inactive,
CS(=O)(=O)N1CCc2c(-c3cnc(N)nc3)nc(N3CCOCC3)nc21,inactive,inactive,920 nM (active) and 468 nM (active),459 nM (active) and 468 nM (active),inactive,
CC(O)(C#Cc1ccc2c(c1)N(c1nc(N)ncc1Cl)CC2)c1nccs1 (stereo not drawn),inactive,inactive,13.2 µM (active),13200 nM (active),9.52 µM (active),1.07 µM (active)
CCC[C@@H](C=O)NC(=O)[C@H](CC(C)C)NC(=O)[C@H](CC(C)C)NC(=O)OCc1ccccc1 (Cbz-Leu-Leu-[Nva]-aldehyde),inactive,inactive,2.09 µM (active),1050 nM (active),,
COc1cc(C)c(C=CC(C)=CC=CC(C)=CC(=O)O)c(C)c1C,inactive,inactive,,,inactive,23.9 µM (active)
